# Source: PubChem
# JMJD2A Tudor inh = qHTS Assay for Inhibitors of JMJD2A-Tudor Domain | AID 504339, 2011 | AlphaScreen JMJD2A-Tudor / H3K4me3 peptide binding | Potency, µM (highest dose often 114 µM), for the others: top-dose activity change, negative = inhibition, usual class: inhibitors | 390,000 tested, 4.4% active; also: % is scaled to controls: 0 for no effect and ±100 for the full control effect; nearly all actives have a fitted effect of over 50% in size
# HP1b binding inh = HTS for Inhibitors of HP1-beta Chromodomain Interactions with Methylated Histone Tails; Chromobox protein homolog 1 (Homo sapiens), P83916; AlphaScreen HP1-beta / biotin-H3K9me3 peptide binding; Potency, µM (series often up to 114 µM), inactives show at the highest dose activity change, negative = inhibition, hits mostly inhibitors; 390,000 tested, 0.56% active; also: nearly all actives have a fitted effect of over 70% in size
# Target sequence (P83916 whole entry, looked up): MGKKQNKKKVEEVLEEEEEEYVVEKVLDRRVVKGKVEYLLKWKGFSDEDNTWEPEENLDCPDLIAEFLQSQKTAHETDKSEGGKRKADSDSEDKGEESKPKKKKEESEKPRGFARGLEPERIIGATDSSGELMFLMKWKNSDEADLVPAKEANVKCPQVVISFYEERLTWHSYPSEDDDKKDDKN
#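 AlphaScreen: HP1-beta (50 nM) preformed 30 min with biotin-H3(1-18)K9me3 peptide (50 nM) in PBS pH 7.4, 0.01% Tween-20. Compound added for 30 min at RT, then streptavidin donor/nickel chelate acceptor beads (10 ug/mL) for 30 min.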
# L3MBTL1 inh = qHTS Assay for the Inhibitors of L3MBTL1; Potency, µM (highest dose often 57.1 µM), inactives show top-dose activity, negative = inhibition, actives largely listed as inhibitors; AlphaScreen L3MBTL1–H3K9me1 peptide binding; 230,000 tested, 0.66% active; AID 485360, 2010; Lethal(3)malignant brain tumor-like protein 1 (Homo sapiens), Q9Y468; also: % is scaled to controls: 0 for no effect and ±100 for the full control effect; nearly all actives have a fitted effect of over 60% in size
#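 AlphaScreen assay: L3MBTL1 (50 nM final) was preincubated 30 min at room temperature with biotinylated H3(1-15)K9me1 peptide (75 nM final), then 30 min with library compounds; streptavidin donor and nickel chelate acceptor beads (10 ug/mL final) added, 30 min dark.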
# BAZ2B block = qHTS Assay for Inhibitors of BAZ2B | 360,000 tested, 4.4% active | AlphaScreen BAZ2B-H3K14Ac peptide displacement | AID 504333, 2011 | Potency, µM (titrated, usually from 114 µM), for the others: top-dose activity change, negative = inhibition, most hits filed as inhibitors | Bromodomain adjacent to zinc finger domain protein 2B (Homo sapiens), Q9UIF8; also: % is scaled to controls: 0 for no effect and ±100 for the full control effect; nearly all actives have a fitted effect of over 60% in size
#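 Complex of BAZ2B and biotin-H3K14Ac (50 nM apiece) forms over 30 min at RT, then faces library compounds up to 110 uM for another 30 min; AlphaScreen beads added, 20 min dark incubation, luminescence read.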
# G9a block = qHTS Assay for Inhibitors of Histone Lysine Methyltransferase G9a | Histone-lysine N-methyltransferase EHMT2 (Homo sapiens), Q96KQ7 | G9a H3K9 monomethylation, AlphaScreen, 2 h | Potency, µM (titrated, usually from 102 µM), for inactives: at the top dose activity, negative = inhibition, actives largely listed as inhibitors | 350,000 tested, 8.8% active | AID 504332, 2011; also: % is scaled to controls: 0 for no effect and ±100 for the full control effect; nearly all actives have a fitted effect of over 75% in size
# Target sequence (Q96KQ7 913-1193 limits assumed): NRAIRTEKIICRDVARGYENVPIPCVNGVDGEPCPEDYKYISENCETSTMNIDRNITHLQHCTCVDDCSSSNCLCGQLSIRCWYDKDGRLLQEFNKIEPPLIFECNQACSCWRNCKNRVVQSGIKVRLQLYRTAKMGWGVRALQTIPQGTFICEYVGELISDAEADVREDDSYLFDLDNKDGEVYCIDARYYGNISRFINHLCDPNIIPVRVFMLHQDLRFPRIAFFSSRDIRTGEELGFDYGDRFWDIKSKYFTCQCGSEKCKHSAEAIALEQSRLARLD
#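 Step 1: enzyme (final 20 nM) with compound, 15 min RT. Step 2: substrate peptide 500 nM and SAM 20 uM, 2 h RT. Step 3: anti-H3K9me1 antibody and AlphaScreen beads, 10 min, then plate read.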
# Numbers without * were called inactive; ? = inconclusive; · = no result given; ! = a repeat was not active; [ ] = dose if it differs, or a comment. A selection: hits, their analogues and other compounds. The true share with any hit is near 11%. Calls follow the shape of the dose curve; as a rule, active = well fitted inhibition curve with a large enough effect; inconclusive = small, poorly fitted or top-dose-only effect; inactive = no such curve, though single readings can be large or run the other way. Potency is read from the fitted curve at half-maximal effect.
SMILES,JMJD2A Tudor inh,HP1b binding inh,L3MBTL1 inh,BAZ2B block,G9a block
O=C(NNc1c(Cl)cccc1Cl)c1sccc1Cl,-8.7%,72.5%,2.1%,-14.2%,12.6µM*
Cc1ccc(C(=O)NCC(c2ccc3c(c2)OCO3)N2CCOCC2)cc1 (configuration not stated),-1.3%,20.1%[57 µM],·,3.7%,3.4%[59 µM]
COc1ccc(NCc2ccc(OC)c(OC)c2)cc1,·,·,-9.4%,?,?
COc1cc2c(C(=O)OCCN(C)C)c(CSc3ccccc3)n(C)c2cc1Br,-30.5%,-2.7%,-9.2%,-20.6%,-24.4%
Cc1cccc(CN2CCN(CC(=O)Nc3c(C)cccc3C)S2(=O)=O)c1,-1.0%,44.8%,·,-16.5%,-0.3%[59 µM]
COc1ccc(OC)c(CCNC(=O)Cn2sc3nc(C)cc(C)c3c2=O)c1,·,·,·,50.1µM*,1µM*
COc1ccc(CNCc2ccc(C(F)(F)F)cc2)cc1OC,89.1µM*,-6.0%,-4.1%,-16.9%,79.4µM*
CCc1sc(Nc2ccc(C)cc2Br)nc1-c1cc2cccc(OC)c2oc1=O,-18.7%,12.7%,·,-0.7%,10.0%[59 µM]
CCCCN(CCCNC(=O)CN1N=C(c2ccc(C)cc2)CCC1=O)c1ccccc1,39.8µM*,?,·,20µM*,14.1µM*
CCN(CC)CCOC(=O)c1cccnc1,·,·,·,·,-25.6%[12.7 µM]
CCOc1ccc(N=c2scc(-c3ccccc3)n2CCO)cc1,?,?,·,8.91µM*,15.8µM*
O=C(NNc1c(Cl)cccc1Cl)c1ccno1,-12.8%,41.4%,1.7%,-1.7%,-15.6%[59 µM]
COCCCNC(=S)NNC(=O)c1ccccn1,20µM*,20.9%,8.91µM*,3.55µM*,20.1%
CC(C)(C)C1CCC(N2CCN(c3ccccc3)CC2)CC1 (configuration not stated),-19.6%,8.8%,-10.2%,-38.0%,·
Cc1ccccc1N(CC(=O)N/N=C/c1cc(C)n(-c2ccccc2C)c1C)S(C)(=O)=O,?,-3.0%,·,?,10µM*
COc1cccc(-c2nc(NC3CCCC3)c3ccccc3n2)c1O,?,-16.3%,·,35.5µM*,?
COC(=O)c1ccc(/C=N/N2CCN(Cc3ccc(Cl)cc3)CC2)cc1,-10.4%,36.3%,-4.0%,-33.5%,-8.4%
CCc1ccccc1NC(=O)C(=O)NCC(c1cccnc1)N1CCc2ccccc21 (configuration not stated),-0.7%,19.9%,·,0.4%,-5.2%[59 µM]
CCOC(=O)C1CCCN(C(=O)Cn2ncc3c(C)n(Cc4ccccc4Cl)c(C)c3c2=O)C1 (configuration not stated),-22.1%,11.2%,·,-16.7%,-32.0%[59 µM]
CCOC(=O)c1c(C)[nH]c(C)c1C(=O)COc1ncnc2ccccc12,15.8µM*,-22.1%,·,·,?
Cc1cc(C2=NNC(=NC3CC3)SC2)c(C)n1-c1ccccc1F,28.2µM*,?,-7.8%,?,?
COc1ccc(-c2nc3ccccc3nc2-c2ccc(OC)c(OC)c2)cc1OC,40.1%,113.8%,7.3%,19.4%,20µM*
c1ccc(N2CCN(C3CC4CCC3C4)CC2)cc1 (configuration not stated),-7.0%,35.6%,·,-18.0%,79.4µM*
COc1ccc(S(=O)(=O)N2CCCOC2CNC(=O)C(=O)NC2CCCC2)cc1 (configuration not stated),-6.9%,11.4%,·,-12.1%,32.3%
COc1ccc(/C=C(\NC(=O)c2ccco2)C(=O)NCCc2nc3ccccc3[nH]2)cc1,-28.1%,9.9%,-1.9%,-8.0%,·
Cc1c(Cl)cccc1NC(=O)CN1C(=O)c2ccccc2Sc2ncccc21,-17.6%,12.6%,·,-21.5%,-16.4%[59 µM]
CCN1CCSc2ccc(C(=O)NCc3ccc(OC(C)C)cc3)cc21,-20.4%,20.7%,-8.5%,-32.2%,44.7µM*!
COc1cc(OC)cc(C(=O)N2CCN(C3CCCCC3)CC2)c1,22.4µM*,?,-3.8%,?,·
Cc1cc(=S)cc(C)n1CCO,-16.0%,12.8%,0.7%,-7.2%,12.6µM*
